69 molecules from PubChem BioAssay AID1240 (Sanford-Burnham Center for Chemical Genomics, 2008) can be followed below.

SMILES strings stand for the structures. Among all 50,000 compounds or so, about 800 (1.6%) showed an effect of 50% or more. What follows is part of a selection rich in strong results, with near analogues and random picks from the rest.

The test deals with Bcl-2-like protein 10 (Homo sapiens) (UniProt Q9HD36). Description: Phenotype converters, Bcl-B/TR3 peptide binding displacement, primary biochemical FP (AID 1240).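 Further: 0% = Bcl-B with tracer peptide and DMSO and 100% = tracer peptide lacking Bcl-B.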 Particulars: GST-Bcl-B / FITC-TR3 peptide fluorescence polarization; stronger effect = higher value; compound at 3.75 mg/L. Background: Fluorescence polarisation rises when a labelled molecule tumbles more slowly, as on binding a larger partner.
Chain of Bcl-2-like protein 10 (Homo sapiens) (Q9HD36 whole entry, looked up): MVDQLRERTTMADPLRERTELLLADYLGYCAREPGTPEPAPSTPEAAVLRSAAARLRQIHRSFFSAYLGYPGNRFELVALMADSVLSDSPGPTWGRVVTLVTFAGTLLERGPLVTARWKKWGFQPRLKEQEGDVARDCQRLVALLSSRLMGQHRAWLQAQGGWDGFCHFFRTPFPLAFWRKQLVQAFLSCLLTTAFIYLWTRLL
For the molecule `Cc1ccccc1OCCn1cc(/C=C2/SC(=S)N(C)C2=O)c2ccccc21`, the displacement is 11.6%. The result for `O=C(CSc1nc(-c2ccccc2)c(-c2ccccc2)o1)Nc1ccccc1` reads -4.2%; that for `COc1cc(/C=C2/SC(=S)N(c3c(C)n(C)n(-c4ccccc4)c3=O)C2=O)c([N+](=O)[O-])cc1OC`, 61.3%; that for `O=C1C(=Cc2ccc(Oc3ccc([N+](=O)[O-])cn3)cc2)C(=O)c2ccccc21`, 4.6%. Consider `Cc1cc(NC(=O)c2cc(-c3ccccc3)nc3ccccc23)no1`, for which the displacement was found to be 3.8%.

Turning to `Cc1cc2[nH]c(=O)cc(-c3ccccc3)n2n1`, the displacement came out at -5.3%. The result for `CCc1ccccc1NC(=O)c1c(NC(=O)c2ccccc2Cl)sc2c1CCC2` reads 61.2%. Regarding `CCOC(=O)C1=C(O)/C(=C/c2ccc(N(C)C)cc2)SC1=Nc1ccc(OC)cc1`, the displacement was 3.8%.

For `CN(C(=O)c1cccs1)c1ccccc1C(=O)O`, the displacement was -1.3%. For the molecule `Cc1cc(C)nc(NS(=O)(=O)c2ccc(N/C=C\C(=O)c3cccs3)cc2)n1`, the displacement is 78.5%. As to `COc1ccc(Cl)cc1N=Cc1c(O)[nH]c(=O)[nH]c1=O`, the displacement turned out to be 10.3%. For the molecule `O=C1C(=O)N(c2nncs2)C(c2cccc(Br)c2)/C1=C(\O)c1ccc(F)cc1` (centres undefined), the displacement is 16.6%. Turning to `CCc1ccc(-c2csc(N3N=C(c4cccs4)CC3c3ccc(F)cc3)n2)cc1` (centres undefined), the displacement came out at 0.2%. Turning to `CCOC(=O)c1c(-c2ccccc2)oc2ccc(OC(=O)c3ccc(OC)c(OC)c3)cc12`, the displacement was 8.8%. With `Cn1c(=O)c(N2CCCCC2)c2c3c(cccc31)C(=O)c1ccccc1-2`, the displacement was found to be 147%. For the molecule `CCOc1ccc2noc3c2c1C(=O)c1ccccc1-3`, the displacement turned out to be 123%. Regarding `N#Cc1c(/N=C/c2cc([N+](=O)[O-])c(N3CCOCC3)cc2N2CCOCC2)sc2c1CCCC2`, the displacement was 14.5%.

With `COc1ccc(Cl)cc1NC(=O)C1=C(C)NC(=S)NC1c1ccc(F)cc1` (centres undefined), the displacement was 11.9%. In the case of `COc1ccc(OC)c(N=Cc2c(O)n(-c3ccccc3C)c(=O)[nH]c2=O)c1`, the displacement turned out to be 7.3%. With `O=C(Cc1ccc([N+](=O)[O-])cc1)NCc1ccccn1`, the displacement was determined as 14.1%. For the molecule `FC(F)(F)c1nc2ccccc2n1CC#CCn1c(C(F)(F)F)nc2ccccc21`, the displacement worked out at -1.1%. As for `CCOC(=O)C1=C(O)/C(=C/c2ccc(Cl)cc2)SC1=Nc1cccc2ccccc12`, the displacement turned out to be -11.7%.

In the case of `O=C(c1ccccc1)N1CCN(CCCc2ccccc2)CC1`, the displacement is -9.4%.

Turning to `CN1CCN(C(=O)CCN2C(=O)/C(=C/c3cccs3)SC2=S)CC1`, the displacement is 0.2%. Consider `CCOC(=O)c1sc(NC(=O)COc2ccc(Cl)cc2C)c(C(=O)OCC)c1C`, for which the displacement is -5.1%. Under `COC(=O)c1ccccc1-c1ccc(/C=C2/SC(=S)N(CC(=O)O)C2=O)o1` stands 5.3%; under `O=C(Nc1ccc(S(=O)(=O)N2CCc3ccccc32)cc1)c1ccc(-c2ccccc2)cc1`, 89.5%.

On to `O=C(CSc1nc2ccccc2s1)Nc1ncccn1`, for which the displacement amounted to 57.1%. `COc1ccc(Br)cc1C(=O)Nc1ccc2oc(-c3ccccc3)nc2c1`: the displacement was -2.9%. As to `CCOc1ccc(/C=C2/SC(NC(C)=O)=NC2=O)cc1OCC`, the displacement worked out at 54.6%.

For the molecule `O=C(O)c1cc(S(=O)(=O)N2CCCCC2)ccc1O`, the displacement is -1.5%.

As to `Cc1cc(C)c(NC(=O)c2ccccc2[N+](=O)[O-])c(C)c1`, the displacement is 13.5%. Take `COc1ccccc1-c1coc2cc(OC(=O)c3cccc(Cl)c3)ccc2c1=O`: the displacement was 6.5%.

For `CC(=O)N/N=C/c1cc(C)n(-c2ccc(Cl)cc2Cl)c1C`, the displacement was -7.1%. In the case of `COc1ccc(OC)c(N=Cc2c(O)n(-c3ccccc3Cl)c(=O)[nH]c2=O)c1`, the displacement turned out to be 98.7%. For `Cc1[nH]c2ccccc2c1/C=C/c1nc2ccccc2c(=O)n1Cc1ccccc1`, the displacement is -5.8%. Under `N#C/C(=C\c1ccc(I)o1)c1ccccc1` stands -34%; under `CSc1ccc(/C=N\NC(=O)COc2ccc(C)cc2)cc1`, 11.8%; under `Cc1c(C=O)c(=O)oc2c3c4c(cc12)CCCN4CCC3`, 148%. Turning to `CCOc1ccc(/C=N\NC(=O)c2ccc(Br)cc2)c(O)c1`, the displacement worked out at 6.9%.

With `Cc1ccc(-c2noc(COc3ccc4ccccc4c3)n2)cc1`, the displacement is 11%. For `O=C(COc1ccc(C=C2C(=O)NC(=O)NC2=O)cc1)NCCc1ccccc1`, the displacement was 82.5%. Consider `COc1cc2nc(-c3ccc(Oc4ccc([N+](=O)[O-])cc4)cc3)oc(=O)c2cc1OC`, for which the displacement is 10.6%. Consider `Cc1ccc(/C=C/C(=O)Nc2cccc([N+](=O)[O-])c2)o1`, for which the displacement is 10.1%. Turning to `COc1ccc(C(NC(C)=O)NC(C)=O)cc1OC`, the displacement came out at 6.3%.

In the case of `CCn1c2ccccc2c2cc(/C=N/Nc3ccc([N+](=O)[O-])cc3)ccc21`, the displacement was determined as -7.5%. With `O=C1CC(Nc2ccc(F)cc2)C(=O)N1c1ccccc1C(F)(F)F` (centres undefined), the displacement is 1.1%. As for `c1ccc(-n2ncnc2-c2ccc3c(c2)OCO3)cc1`, the displacement was determined as 4.4%. As for `O=C1NC(=O)c2ccc3c4c(ccc1c24)CC3`, the displacement was 55.5%. For `Cc1ccc(-n2cnc3sc(C)c(C)c3c2=O)cc1`, the displacement is -0.9%. On to `Cc1noc2c1/C(=N\O)CC(c1ccccc1)C2` (centres undefined), for which the displacement is 2.6%. As to `COC(=O)c1sccc1NC(=O)/C=C/c1ccc([N+](=O)[O-])cc1`, the displacement turned out to be 5.4%. Consider `COc1ccc(N2C(=O)/C(=C/c3cn(-c4ccccc4)nc3-c3cccs3)SC2=S)cc1`, for which the displacement is 0.4%.

Consider `C=CCNC(=O)Nc1ccc2nccnc2c1`, for which the displacement was 8.7%. `COCCCNC(=O)C(=O)Nc1ccccc1F`: the displacement worked out at -11.9%. For `N#Cc1c(-c2ccc(O)cc2)c(C#N)c2nc3ccccc3n2c1N`, the displacement was determined as 12.5%. Regarding `O=C(c1ccccc1)c1ccc(N=Cc2ccc([N+](=O)[O-])s2)cc1`, the displacement is 8.8%. Regarding `CC(=O)NC1=NC(=O)/C(=C\c2ccc(N(C)C)c(Br)c2)S1`, the displacement was determined as -39.2%.

On to `Cc1cc(/C=C2/SC(=O)NC2=O)c(-c2ccccc2)n1-c1ccccc1`, for which the displacement was determined as -9.6%. `CC(=NCCN1CCNCC1)C1=C(O)CC(C)(C)CC1=O`: the displacement is -4.3%.

Turning to `COc1cc(/C=N/Nc2ncc(C)c(=O)[nH]2)cc(OC)c1O`, the displacement was 6.6%. For `COc1ccc(/C=C2\C(=O)NC(=O)N(c3cccc(Br)c3)C2=O)c(OC)c1`, the displacement came out at 122%. Under `O=C1CS/C(=N/N=C/c2ccc(-c3ccc(Cl)cc3)o2)N1` stands -6.7%.

Take `CN1CCc2c(sc3c2C(=O)NC(c2ccc4ccccc4c2)N3)C1` (centres undefined): the displacement turned out to be 83%. For the molecule `O=C(Nc1cccc(C(F)(F)F)c1)c1nn2c(c1Br)NC(c1cccs1)CC2C(F)(F)F` (centres undefined), the displacement is 4.5%. Consider `N#C/C(=C\c1ccc(-c2ccc(Br)cc2)o1)C(N)=O`, for which the displacement was 4.6%. Consider `COc1cccc(OCCOc2c(Cl)cc(/C=c3\sc4nc5ccccc5n4c3=O)cc2OC)c1`, for which the displacement was determined as 92.6%.

Consider `Cc1ccc(C(=O)/C=C2\C(=O)Nc3ccccc32)cc1`, for which the displacement was 6.7%. Take `Cc1ccc(NC(=O)CN(c2ccc(Oc3ccccc3)cc2)S(C)(=O)=O)cc1`: the displacement was 5.1%.
